Screening results: PubChem, National Center for Advancing Translational Sciences (NCATS)
Shown are actives, neighbours in structure and some others; about 2.5% of the full set was active somewhere.
Cruzain Triton: qHTS Assay for Promiscuous and Specific Inhibitors of Cruzain (with detergent); Cruzipain (Trypanosoma cruzi), P25779; purified cruzain, Z-FR-AMC fluorescence, 0.01% Triton; Potency, µM, actives largely listed as inhibitors; actives 0.43% (n = 200,000); also: nearly all actives have a fitted effect of over 40% in size
Target sequence (P25779 123-467 limits assumed): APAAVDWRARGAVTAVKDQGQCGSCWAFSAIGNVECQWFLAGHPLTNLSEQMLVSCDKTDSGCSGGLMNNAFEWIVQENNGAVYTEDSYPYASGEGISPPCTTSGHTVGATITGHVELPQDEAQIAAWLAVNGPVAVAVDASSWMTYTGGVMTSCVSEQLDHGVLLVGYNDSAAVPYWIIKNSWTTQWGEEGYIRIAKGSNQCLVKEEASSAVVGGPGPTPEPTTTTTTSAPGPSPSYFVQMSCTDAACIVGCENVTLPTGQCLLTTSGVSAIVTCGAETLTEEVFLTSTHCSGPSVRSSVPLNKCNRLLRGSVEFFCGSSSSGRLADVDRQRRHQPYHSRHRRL
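Cysteine protease activity tested under reducing, mildly acidic conditions (100 mM sodium acetate pH 5.5, 5 mM DTT) plus 0.01% Triton X-100. Cruzain 1.5 nM; substrate Z-FR-AMC 2 uM; 15 min compound preincubation at room temperature.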
Cruzain inh noDet: qHTS Assay for Promiscuous and Specific Inhibitors of Cruzain (without detergent). Cruzipain (Trypanosoma cruzi), P25779. Potency, µM, actives largely listed as inhibitors. AID 1476, 2009. purified cruzain, Z-FR-AMC fluorescence, no detergent. actives 2.3% (n = 200,000); also: nearly all actives have a fitted effect of over 40% in size
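Detergent-free condition (0.00005% Triton X-100) in acetate buffer pH 5.5 with DTT. 1.5 nM enzyme and compound were pre-mixed 15 min, then 2 uM Z-FR-AMC substrate added; reaction progress from fluorescence change between first and third reads (60 s).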
Hits are given with their value; 0 = inactive; ? = inconclusive. Calls follow the shape of the dose curve; as a rule, active = well fitted curve in the direction sought with a large enough effect; inconclusive = small, poorly fitted or top-dose-only effect, or another doubt; inactive = no such curve, though single readings can be large; an effect the other way counts as inactive or inconclusive.

SMILES	Cruzain Triton	Cruzain inh noDet
O=C(Nc1ccc(OC(=O)c2ccccc2)c(-c2nc3ccccc3s2)c1)c1ccccc1	0	7.9µM
COc1cc([N+](=O)[O-])ccc1NC(=O)CSc1nc2ccccc2n1-c1ccccc1	0	13µM
CCOc1ccc(C2NC(=O)c3c(COC)cc(C)nc3N2Cc2ccccc2)cc1OC (configuration not stated)	0	0
Cc1sc(NC(=O)CSc2nnc(COc3ccc(Cl)cc3)n2C)c(C#N)c1C	0	25.1µM
CCC(=O)Nc1ccc(C(=O)NNC(=O)C(c2ccccc2)c2ccccc2)cc1	0	?
O=C(Nc1ccc2nc(SCCOc3ccccc3)sc2c1)c1ccc2c(c1)OCO2	0	0
CCOc1ccc(-c2cc3nc(C4CCN(C(=O)OC(C)(C)C)CC4)c(C(=O)Nc4ccc(C)c(F)c4)cn3n2)cc1	0	?
COc1ccc(C)cc1NC(=O)COC(=O)c1ccc(OCc2ccc(Cl)cc2Cl)c(OC)c1	0	25µM
Cc1c(CCC(=O)NCCc2ccccc2)c(=O)oc2c(C)c(O)ccc12	0	0
CC(=O)c1ccc(N2CCN(S(=O)(=O)c3ccc(-c4coc(C)n4)cc3)CC2)cc1	0	0
CCOC(=O)c1cnn(-c2ccc(C(=O)Nc3cccc(C(C)=O)c3)cc2)c1N	0	?
COc1cccc(CNC(=O)c2cc(S(=O)(=O)N3CCCCC3)c[nH]2)c1	0	0
CC(C)NC(=O)C1CCCN(S(=O)(=O)c2ccc3c(ccn3C)c2)C1 (configuration not stated)	0	0
Cc1cc(C)c2nc3s/c(=C/c4ccccc4)c(=O)n3c2c1	0	0
Cc1cccn2c(=O)c3cc(C(=O)NCC4CCCO4)c(=N)n(Cc4cccnc4)c3nc12 (configuration not stated)	22.4µM	?
COc1cc2c(cc1OC)n(CC(=O)Nc1ccc(C)cc1C)c(=O)n1nc(-c3ccccc3)nc21	0	0
COC(=O)c1ccc(C(NC(=O)OCc2ccccc2)/C(F)=C/[C@@H](C)C(=O)NCc2cc(F)cc(F)c2)cc1 (some centres not stated)	0	0
O=C(CSc1nc(-c2ccccc2)cs1)Nc1nccs1	0	25µM
COc1cccc(-c2nc(Cn3c(=O)cc(C)c4c(C)nn(-c5ccccc5)c43)c(C)o2)c1OC	0	0
CCOC(=O)c1c(NC(=O)CN2C(=O)c3ccccc3C2=O)sc(Cc2ccc3c(c2)OCO3)c1C	0	10µM
COc1cc(C2C(C#N)=C(N)Oc3c2ccc2ccccc32)ccc1OCC(=O)Nc1cccc(C)c1 (configuration not stated)	0	7.9µM
Cc1cc(C2=NNC(=NC3CC3)SC2)c(C)n1-c1ccccc1F	0	?
Cc1ccc(C)c2c1[nH]c1ccccc12	0	0
N#Cc1ccc(-c2cccs2)nc1SCC(=O)Nc1cccc(C(F)(F)F)c1	0	20µM
CCc1ccc(CNC(=O)c2ccc(CSc3nc4ccncc4n3Cc3ccc(OC)cc3)cc2)cc1	0	0
SMILES	Cruzain Triton	Cruzain inh noDet
COc1ccccc1-c1csc(NC(=O)c2cc(-c3cccs3)nc3ccccc23)n1	0	3.98µM
COc1ccc(C(=O)N2CCN(c3cccc(Cl)c3)CC2)cc1	0	0
COCc1cc(=O)[nH]c(Nc2nc(C)c3cc(OC)ccc3n2)n1	0	0
Cc1c(C(=O)Nc2ccccc2)sc2nc(-c3cc4ccccc4oc3=O)[nH]c(=O)c12	0	0
CCc1cccc(C)c1NC(=O)C(NS(=O)(=O)c1ccc2c(c1)CCC(=O)N2)c1ccccc1 (configuration not stated)	0	0
COc1ccc(CNC(=O)CSc2nc(-c3ccccc3)cc(-c3cccs3)c2C#N)cc1	0	10µM
CCc1ccc(NCc2cc3cc4c(cc3n(CC(=O)Nc3ccc(F)cc3)c2=O)OCCO4)cc1	0	20µM
Nc1nc(-c2cccc([N+](=O)[O-])c2)cc(-c2cc(-c3cccc([N+](=O)[O-])c3)nc(N)n2)n1	0	0
CCOC(=O)c1c(C)[nH]c(C(=O)COC(=O)CNC(=O)C2CCCCC2)c1C	?	7.9µM
COc1ccc(C(=O)N2CCC(c3c[nH]c4ccccc34)(c3c[nH]c4ccccc34)CC2)cc1	0	0
COc1ccc(S(=O)(=O)Nc2cccc(-c3ccc(N4CCCCCC4)nn3)c2)cc1	0	?
Cc1ccccc1Nc1sc(C(=O)c2ccc3c(c2)OCO3)c(N)c1S(=O)(=O)c1ccccc1	0	7.9µM
Cc1ccc(Cl)cc1NS(=O)(=O)c1ccc2c(c1)NC(=O)CCS2	0	0
COc1cccc(CNC(=O)CSc2ccc(-c3sc(-c4ccccc4)nc3C)nn2)c1	0	?
COc1ccc(C(=O)C2CN(c3ccccc3)CC2c2ccc(Cl)cc2)cc1 (configuration not stated)	0	16µM
CC(/C=C1\SC(=O)N(CC(=O)Nc2ccc(O)cc2)C1=O)=C\c1ccccc1	0	0
COc1cccc(C(=O)N2CCC(N3CCN(Cc4ccc(F)cc4)C(=O)C3=O)CC2)c1	0	0
CC(=O)c1cccc(NC(=O)C2CCN(S(=O)(=O)c3ccc4[nH]c(=O)ccc4c3)CC2)c1	0	0
Cc1ccc2c(nc3s/c(=C/c4cccs4)c(=O)n32)c1C	0	16µM
O=C(N/N=C\C=C\c1ccc2c(c1)OCO2)C1COc2cc3ccccc3cc2O1 (configuration not stated)	0	25µM
CCOc1ccc(C2C(C(=O)Nc3ccccc3)=C(C)Nc3nc(-c4ccccc4Cl)nn32)cc1OC (configuration not stated)	0	?
O=C(Nc1ccccc1)c1ccc(NCC2CCCO2)c([N+](=O)[O-])c1 (configuration not stated)	0	0
Cc1ccc(N2CC3=C(C2=O)C(c2ccc(Br)cc2)NC(=O)N3C)cc1 (configuration not stated)	0	0
COc1ccccc1C(=O)Nc1ccc2oc(-c3cccc4c(Br)cccc34)nc2c1	0	1.26µM
Cc1cccc(OCC(=O)NC(C)C(=O)N/N=C/c2c(OCc3ccccc3)ccc3ccccc23)c1 (configuration not stated)	0	15.8µM
SMILES	Cruzain Triton	Cruzain inh noDet
O=C(c1cnc(N2CCCCC2)c2ccccc12)N1CCN(c2ccc(Cl)cc2)CC1	0	0
Cc1ccc(C)c2[nH]c(=O)c(CN(CCN3CCCC3)C(=O)Nc3cccc(Cl)c3)cc12	0	25µM
COc1ccc([N+](=O)[O-])cc1NC(=O)CSc1ccccc1	0	0
Fc1ccc(C2CC(c3ccco3)=NN2c2ccccc2)cc1 (configuration not stated)	0	?
Cc1ccc(Cl)cc1N1CCN(S(=O)(=O)c2cccc(S(=O)(=O)N3CCCC3)c2)CC1	0	?
O=C(/C=C/c1ccc2c(c1)OCO2)c1cccs1	0	0
COc1ccc(-c2onc(C)c2C)cc1S(=O)(=O)Nc1cccc(C#N)c1	0	0
COc1ccc(-c2oc(NC(C)=O)c(C#N)c2-c2ccc(OC)cc2)cc1	0	0
Cc1ccc(-n2c(C)cc(/C=N/NC(=O)c3ccncc3)c2C)cc1	0	0
Cc1ccc(C)n1NC(=O)c1ccc(Cl)cc1	0	0
Cn1cccc1C(=O)N1CCC2(CC1)CCN(c1ccc(-c3ccccc3)cc1)CC2	0	?
COc1ccc2oc(=N)c(C(=O)Nc3ccccc3)cc2c1	0	0
COc1ccc(Nc2sc(C(=O)c3ccccc3)c(N)c2C(=O)Nc2cc(C)ccc2C)c(OC)c1	0	10µM
CCOc1ccc(NC(=O)CN2CCCN(Cc3cc(C)ccc3C)S2(=O)=O)cc1	0	0
C[C@@]1(O)CCOC(=O)C1	0	0
O=C(Cn1c(=O)n(Cc2nc(-c3ccccc3)no2)c(=O)c2cc3c(cc21)OCO3)Nc1ccc(Cl)cc1	0	10µM
O=C(CN1C(=O)C2(SCC(=O)N2c2ccc(F)cc2)c2ccccc21)NCCc1ccccc1 (configuration not stated)	0	0
